Reference: ChEMBL document CHEMBL1157539, “Thousands of chemical starting points for antimalarial lead identification” (Nature, 2010)
Residues, ends and D or L forms follow the SMILES beside them. *: point of attachment. Octanoyl = CCCCCCCC(=O)*

Tests used:
Type in all cases: functional
Plasmodium falciparum [1] = assay: GSK_TCMDC: Inhibition of Plasmodium falciparum 3D7 in whole red blood cells, using parasite LDH activity as an index of growth. Test compounds present at 2uM
Plasmodium falciparum [2] = assay: GSK_TCMDC: Inhibition of Plasmodium falciparum Dd2 in whole red blood cells, using parasite LDH activity as an index of growth. Test compounds present at 2uM
HepG2 = assay: GSK_TCMDC: Percent inhibition of human HepG2 cell line. Test compounds present at 10uM.

| Structure (SMILES) | Inhibition (Plasmodium falciparum [1]) [%] | Inhibition (Plasmodium falciparum [2]) [%] | Inhibition (HepG2) [%] |
| --- | --- | --- | --- |
| CS(=O)(=O)c1ccc2c(c1)CCN(CCC1CCC(NC(=O)C(=Cc3ccc(Cl)cc3Cl)c3ccc(-c4ccccc4)cc3)CC1)CC2 (stereo unspecified) | 81 | 16 | 33 |
| CN(c1ccc2c(c1)nc(NCc1ccc(F)cc1)n2C)c1ccnc(Nc2ccc(CS(C)(=O)=O)cc2)n1.Cl | 97 | 79 | 48 |
| O=C(/C=C/c1ccc(Cl)c(Cl)c1)NCCCCCN1CCC(NC(=O)c2ccc(F)cc2F)CC1 | 96 | 11 | 17 |
| COc1ccc(CNCc2ccccc2)cc1-c1ccc(S(=O)(=O)NCCN2CCCC2)c(C)c1.O=C(O)C(F)(F)F | 99 | 50 | 33 |
| CN1CCN(Cc2cccc(-c3ccc4c(Nc5cc(O)c(Cl)cc5F)ccnc4c3)c2)CC1 | 100 | 100 | 0 |
| CCNc1cc(C(=O)N[C@@H](Cc2ccccc2)[C@H](O)CNCCC(C)c2ccccc2)cc(N2CCCC2=O)c1.O=C(O)C(F)(F)F (stereo partly specified) | 99 | 95 | 0 |
| CCCC(C)n1ccc2c3c(N)nc(N)nc3ccc21 (stereo unspecified) | 94 | 91 | 70 |
| Cc1ccc(C(=O)Nc2cccc(CN3CCCN(Cc4ccc(O)cc4)CC3)c2)cc1.O=C(O)C(F)(F)F | 88 | 5 | 0 |
| CC(=O)N1N=C(c2ccc(Cl)cc2)Sc2c1nc(C1CCCCC1)n2C(C)=O | 100 | 67 | 1 |
| Cc1cccc2nc(-c3cccc(-c4ccc(NC(=O)C(C)C(=O)NC(C)C)cc4)c3)[nH]c12 (stereo unspecified) | 85 | 26 | 13 |
| NC(=O)COc1c(C2CCN(CCCCNC(=O)c3ccc(-c4ccc(Cl)cc4)c(O)c3)CC2)ccc2c1CCCC2 | 100 | 72 | 97 |
| CCCCCCCN1CCC(CC(=O)Nc2ccnc3ccc(OC)cc23)C(CC)C1 (stereo unspecified) | 100 | 75 | 14 |
| COc1ccc2nccc([C@@H](O)CN3CCC(NCc4nc5ccccc5s4)CC3)c2c1.O=C(O)C(=O)O | 93 | 5 | 8 |
| CN(C)CCOc1ccc(-c2cc(-c3ccc(Cl)c(O)c3)c(-c3ccnc(N)n3)o2)cc1 | 100 | 95 | 43 |
| COc1ccccc1/C=C/C(=O)NC1CCC(CCN2CCc3ccc(-c4cc(C)no4)cc3CC2)CC1.Cl (stereo unspecified) | 95 | 11 | 47 |
| CCCCCCCC(=O)N[C@@H](Cc1ccccc1)C(=O)N[C@H](C(=O)O)C(C)C (Octanoyl-Phe-Val-OH) | 89 | 0 | 0 |

| Structure (SMILES) | Inhibition (Plasmodium falciparum [1]) [%] | Inhibition (Plasmodium falciparum [2]) [%] | Inhibition (HepG2) [%] |
| --- | --- | --- | --- |
| CCCCNC(=O)C(C)NC(=O)c1ccc(O)c(-c2ccc(Cl)c(Cl)c2)c1 (stereo unspecified) | 98 | 8 | 0 |
| COc1ccc(-c2cnn3ccc(Nc4cc(OC)c(OC)c(OC)c4)nc23)cc1OC | 98 | 100 | 57 |
| COC(=O)C(Cc1ccccc1)C(CSCc1ccc(OC)cc1)C(=O)N[C@@H](C(=O)OC(C)(C)C)c1ccc(C(C)(C)C)cc1 (stereo partly specified) | 93 | 44 | 0 |
| Cc1ccc(Oc2ncccc2C(=O)Nc2cccc3cccnc23)c(C)c1 | 99 | 76 | 0 |
| Cc1ccccc1NC(=S)NC1CCN(CCCCCNC(=O)/C=C/c2ccc(Cl)c(Cl)c2)CC1 | 99 | 7 | 14 |
| CCOc1c(Br)cc(Cl)cc1CNCCCNc1nc2ccccc2[nH]1.Cl | 98 | 3 | 27 |
| O=C(/C=C/c1ccc(Cl)c(Cl)c1)NCCCCCN1CCC(NC(=O)c2ccc(F)c(F)c2)CC1 | 99 | 20 | 36 |
| CC(C)(C)c1ccc(S(=O)(=O)Nc2ccccc2N2CCOCC2)cc1 | 90 | 60 | 11 |
| CC(C)C[C@@H](C(=O)Nc1ccc(Cc2ccc(NC(=O)[C@H](CC(C)C)N(C)C(=O)OC(C)(C)C)cc2)cc1)N(C)C(=O)OC(C)(C)C | 92 | 57 | 17 |
| O=C(CCc1c[nH]cn1)Nc1cccc(-c2cccc(-c3nc4ccccc4[nH]3)c2)c1 | 100 | 25 | 8 |
| COCCN1CCC(N(CC2(O)CCN(c3ccc(C(F)(F)F)cc3)CC2)C(=O)Cn2c(SCc3cccc(F)c3F)cc(=O)c3ccccc32)CC1 | 94 | 75 | 29 |
| CCCc1cc(NC2CCN(C)CC2)nc(Nc2cccc(OC)c2)n1 | 100 | 28 | 31 |
| O=C(O)C(F)(F)F.O=C1CCCN1CCCNCc1cccc(-c2ccc(-c3nc4cc(C(F)(F)F)ccc4[nH]3)s2)c1 | 100 | 99 | 19 |
| CC1CCCCN1S(=O)(=O)c1ccc(NC(=O)c2cc(-c3ccccc3O)n[nH]2)cc1 (stereo unspecified) | 90 | 96 | 26 |
| CN1CCN(c2ccnc3ccc(NC(=O)Nc4ccc(Br)cc4)cc23)CC1 | 100 | 99 | 12 |
| COc1cccc(CNc2ncc(-c3ccsc3)c(-c3nccs3)n2)c1 | 89 | 82 | 9 |
